# Results filed as inconclusive are left out. Unmarked numbers belong to inactive results. The call rests on the fitted dose curve.
# Test: cAMP Responsive Elements (CRE) small molecule agonists, cell-based qHTS assay (AID 1963590)
# Conditions: CRE-bla HEK293T, beta-lactamase FRET ratio, 3 h; series mostly up to 92.4 µM; activation: at the top concentration
# Text: U.S. Tox21 Program National Center for Advancing Translational Sciences [NCATS] Division of Preclinical Innovation [DPI] U.S. Environmental Protection Agency [EPA] National Institutes of Environmental Health Sciences [NIEHS] National Toxicology Program [NTP] U.S. Food and Drug Administration [FDA] Tox21 Assay Overview: CREB (cyclic-AMP Responsive Element Binding Protein) is a cellular transcription factor. It binds to certain DNA sequences called cAMP Responsive Elements (CRE) and regulates the transcription of the genes. […] This cell line can be used to find agonists/antagonists of the cyclic AMP signaling pathway. The activation of the report gene under culture conditions can be detected by fluorescence intensity. This cell line has been used to screen the Tox21 10K compound library to identify agonists that induce oxidative stress.
# Tox21 Assay Protocol Summary: CRE-bla Hek 293T cells were suspended in assay medium (DMEM containing 10% dialyzed FBS, 0.1 mM NEAA, 1 mM sodium pyruvate and 25 mM HEPES) and dispensed at 2,000 cells/5 uL /well into 1536-well black wall/clear bottom plates using a Multidrop Combi (ThermoFisher Scientific, Waltham, MA) dispenser. After the assay plates were incubated at 37 C/5% CO2 for 18 hrs, 23 nL of compounds dissolved in DMSO, positive controls or DMSO only was transferred to the assay plate by a pintool workstation (Kalypsys, San Diego, CA). After the plates were incubated at 37 C/5% CO2 for 3 hrs, 1 uL of LiveBLAzer B/G FRET substrate (Invitrogen, Carlsbad, CA) was added to each well using Bioraptr Flying Reagent Dispenser (FRD, Aurora Discovery, San Diego, CA). The plates were incubated at room temperature for 2 h.
# On the % scale 0 is the no-effect control and ±100 the full control effect.
row,SMILES,activation
1,COC(=O)C1=C(C)NC(C)=C(C(=O)OCC(C)=O)C1c1ccccc1[N+](=O)[O-] (stereo not given),-4.5% [at 42.5 µM]
2,Cc1ccccc1C(=O)Nc1ccc(C(=O)N2CCCC(O)c3cc(Cl)ccc32)c(C)c1 (stereo not given),-0.069% [at 42.5 µM]
3,O=C(Nc1ccccc1)OCC(CN1CCCCC1)OC(=O)Nc1ccccc1 (stereo not given),5.33% [at 42.5 µM]
4,CCCCNc1ccc(C(=O)OCCOCCOCCOCCOCCOCCOCCOCCOCCOC)cc1,4.31% [at 42.5 µM]
5,CCCCOc1ccc(N)cc1,1.83%
6,CC(=O)[C@H]1[C@H](C#N)C[C@H]2[C@@H]3CC=C4C[C@@H](O)CC[C@]4(C)[C@H]3CC[C@@]21C,2.03% [at 42.5 µM]
7,CN1CCC(OC(c2ccccc2)c2ccccc2)CC1,0.0414% [at 42.5 µM]
8,NC(=O)c1cc[n+](CC2=C(C(=O)[O-])N3C(=O)[C@@H](NC(=O)Cc4cccs4)[C@H]3SC2)cc1,-0.0122% [at 42.5 µM]
9,CC(C)[C@H]1CC[C@H](C)C[C@@H]1O,0.538%
10,CC(C)c1cccc(C(C)C)c1NC(=O)NS(=O)(=O)c1cc(C(C)(C)O)co1,-2.53%
11,CCO[Si](CC(C)C)(OCC)OCC,-2.3%
12,CC(CN(CCN(CC(C)OCCO)CC(C)OCCO)CC(C)OCCO)OCCO (stereo not given),0.104%
13,CCC(C)(C)C1CCC(O)CC1 (stereo not given),-1.93%
14,Cc1ccc(O)c2ncccc12,0.0644% [at 42.5 µM]
15,CC(C)(C)C(=O)CCc1ccc(Cl)cc1,-0.474%
16,COCCOC[C@H](CC1(C(=O)NC2CCC(C(=O)O)CC2)CCCC1)C(=O)Oc1ccc2c(c1)CCC2 (stereo not given in full),6.65%
17,COc1cc([C@@H]2c3cc4c(cc3[C@@H](O[C@@H]3O[C@@H]5CO[C@@H](C)O[C@H]5[C@H](O)[C@H]3O)[C@H]3COC(=O)[C@H]23)OCO4)cc(OC)c1O,5.25%
18,Cc1onc(-c2ccccc2Cl)c1C(=O)N[C@@H]1C(=O)N2[C@@H]1SC(C)(C)[C@@H]2C(=O)O,-2.28% [at 42.5 µM]
19,Nc1cccc([N+](=O)[O-])c1,-1.58%
20,Cc1ccc(C=O)cc1C,-0.352%

row,SMILES,activation
1,Nc1ccccn1,5.32%
2,CCc1c(C)cc(N)c(CC)c1N,0.0669%
3,CCCCCCCC/C=C\CCCCCCCC(=O)OCC,-0.811%
4,CC[N+](C)(CC)CC,-0.987%
5,CC[C@H]1OC(=O)[C@H](C)[C@@H](O[C@H]2C[C@@](C)(OC)[C@@H](O)[C@H](C)O2)[C@H](C)[C@@H](O[C@@H]2O[C@H](C)C[C@H](N(C)C)[C@H]2O)[C@](C)(O)C[C@@H](C)CN(C)[C@H](C)[C@@H](O)[C@]1(C)O,-0.745% [at 42.5 µM]
6,CC(=O)SCc1ccco1,-0.042%
7,CC(C)(C)c1cc(CO)cc(C(C)(C)C)c1O,-0.0318%
8,[Ca+2],1.08%
9,CC(CO)(CO)[N+](=O)[O-],-0.903%
10,O=[N+]([O-])c1ccc2ncccc2c1,-3.2%
11,CC(C)CCOCc1ccccc1,2.74%
12,CN(C)CC/C=C1\c2ccccc2COc2ccccc21,0.312% [at 42.5 µM]
13,CCCCOCCOCCOCc1cc2c(cc1CCC)OCO2,3.6% [at 42.5 µM]
14,CC(C)N(C)C,0.103%
15,CCCCNC(=S)NCCCC,-0.145%
16,C=C(C)C(=O)OCC,0.64%
17,OCC1CC=CCC1 (stereo not given),0.339%
18,O=C(O)CCc1nc2ccccc2[nH]1,-0.83% [at 42.5 µM]
19,COc1nccnc1NS(=O)(=O)c1ccc(N)cc1,0.0182% [at 42.5 µM]
20,CN1CCCN(C(c2ccccc2)c2ccc(Cl)cc2)CC1 (stereo not given),1.12% [at 42.5 µM]
